A selection: hits, their analogues and other compounds. The true share with any hit is near 7.4%.
hNpr1 antagonist: blocks ANP-stimulated signaling of human Npr1 receptor; P16066; HEK293 hNpr1 GloSensor cGMP, ANP-stimulated luminescence; Potency, µM (doses to about 46.3 µM), for inactives: at the top dose activity change, negative = inhibition, most hits filed as inhibitors; 76,000 tested, 1.6% active; AID 1347048; calls by dose curve; further: nearly all actives have a fitted effect of over 60% in size
Target sequence (P16066 whole entry, looked up): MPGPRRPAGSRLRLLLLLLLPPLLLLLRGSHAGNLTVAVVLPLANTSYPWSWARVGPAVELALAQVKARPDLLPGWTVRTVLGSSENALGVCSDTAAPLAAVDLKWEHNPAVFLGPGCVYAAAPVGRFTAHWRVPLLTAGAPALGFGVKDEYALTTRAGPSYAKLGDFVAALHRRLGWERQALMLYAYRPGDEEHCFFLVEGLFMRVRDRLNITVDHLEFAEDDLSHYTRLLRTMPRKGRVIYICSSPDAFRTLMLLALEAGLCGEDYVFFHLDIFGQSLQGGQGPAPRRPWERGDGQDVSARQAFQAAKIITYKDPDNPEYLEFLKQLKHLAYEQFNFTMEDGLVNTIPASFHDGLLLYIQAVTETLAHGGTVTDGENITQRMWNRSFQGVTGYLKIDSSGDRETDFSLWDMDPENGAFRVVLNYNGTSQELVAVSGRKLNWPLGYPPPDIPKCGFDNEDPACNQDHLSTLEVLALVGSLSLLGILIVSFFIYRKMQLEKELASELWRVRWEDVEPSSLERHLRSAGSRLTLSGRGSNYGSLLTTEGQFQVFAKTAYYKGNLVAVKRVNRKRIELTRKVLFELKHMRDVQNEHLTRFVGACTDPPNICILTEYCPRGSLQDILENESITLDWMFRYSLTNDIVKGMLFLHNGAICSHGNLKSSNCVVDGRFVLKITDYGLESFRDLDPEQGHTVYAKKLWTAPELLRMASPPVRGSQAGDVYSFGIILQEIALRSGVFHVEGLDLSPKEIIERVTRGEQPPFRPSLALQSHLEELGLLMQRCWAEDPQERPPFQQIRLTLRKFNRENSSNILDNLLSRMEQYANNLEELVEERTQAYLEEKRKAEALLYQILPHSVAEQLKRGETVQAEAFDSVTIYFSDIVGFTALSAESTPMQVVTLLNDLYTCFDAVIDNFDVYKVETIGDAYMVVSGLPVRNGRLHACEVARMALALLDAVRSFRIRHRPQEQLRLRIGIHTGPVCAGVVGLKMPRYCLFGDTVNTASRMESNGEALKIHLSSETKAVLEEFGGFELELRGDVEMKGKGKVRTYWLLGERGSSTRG
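Compound pre-incubated 30 min at room temperature on GloSensor-loaded HEK293 cells stably carrying hNpr1 and the pGS-40F cGMP biosensor. Stimulation uses hNppA at 0.1 nM final; luminescence is taken at baseline and 20 min post-agonist.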
HEK293 tox: kills HEK 293 cells; HEK 293 viability, ATP luminescence (CellTiter-Glo), 48-72 h; Potency, µM (series often up to 115 µM), inactives show top-dose activity change, negative = cytotoxicity, actives largely listed as inhibitors; 94,000 tested, 6.6% active; AID 1345083; further: nearly all actives have a fitted effect of over 60% in size
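Cytotoxicity was scored by loss of ATP-coupled luminescence (CellTiter-Glo) in HEK 293 cells. Compound treatment ran 48 or 72 hr at 37 degree Celsius, 5% CO2, 95% humidity.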
FLuc inh: blocks purified firefly luciferase enzyme activity. purified P. pyralis luciferase, luminescence, biochemical. Potency, µM (highest dose often 115 µM), most hits filed as inhibitors. 76,000 tested, 2.5% active; further: nearly all actives have a fitted effect of over 65% in size
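Luminescence read by CCD imaging after purified firefly luciferase (10nM final) was added to substrate buffer holding 10uM D-luciferin and 10uM ATP, pH 7.5, pre-dosed with compound.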
HEK293 viab: counter-screen for SNCA expression inhibitors: cell viability; AID 1671193; HEK-293-SNCA-luc viability, GF-AFC fluorescence, 24 h; Potency, µM (series often up to 57.1 µM), for inactives: at the highest dose activity change, negative = cytotoxicity, most hits filed as cytotoxic; 150,000 tested, 0.12% active;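 further: 0% = DMSO-treated cells and -100% = medium-only wells without cells; nearly all actives have a fitted effect of over 30% in size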
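Cytotoxicity counterscreen: after 24 h compound treatment of genome-edited SNCA-luciferase HEK-293 cells, live-cell protease substrate GF-AFC read by fluorescence after 30 min; activity scaled between DMSO (0%) and medium-only (-100%), curves Hill-fitted.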
3T3 cytotox: NIH 3T3 cell cytotoxicity; NIH 3T3 viability, CellTiter-Glo ATP luminescence, 48-72 h; Potency, µM (doses to about 96.7 µM), for inactives: at the top dose activity change, negative = cytotoxicity, actives largely listed as inhibitors; 94,000 tested, 4.3% active; AID 1345082; further: nearly all actives have a fitted effect of over 55% in size
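Luminescent ATP readout (CellTiter-Glo, 10 min RT) after 48 or 72 hr compound exposure of NIH 3T3 cells seeded at 400 cells/well in 1536-well format; quantitative HTS.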
SNCA expr inhib: SNCA gene expression inhibition; Potency, µM (top dose mostly 57.2 µM), without a hit: at the top dose activity change, negative = inhibition, most hits filed as inhibitors; 140,000 tested, 0.17% active; AID 1671194; HEK-293 SNCA-luciferase knock-in, luminescence, 24 h;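 further: plate controls were DMSO cells for no effect and cell-free wells for full effect; nearly all actives have a fitted effect of over 45% in size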
* = called active by the depositor; i = inactive; u = inconclusive; x = no result given; [ ] = dose if it differs, or a comment. Unless noted, the call rests on the fitted dose curve; in most records, active means well fitted curve in the direction sought with a large enough effect; inconclusive means small, poorly fitted or top-dose-only effect, or another doubt; inactive means no such curve, though single readings can be large; an effect the other way counts as inactive or inconclusive. Unless noted, on the % scale 0 is the no-effect control and ±100 the full control effect; potency means the concentration at half of the fitted maximal effect.

SMILES	hNpr1 antagonist	HEK293 tox	FLuc inh	HEK293 viab	3T3 cytotox	SNCA expr inhib
O=C1NC2(Cc3ccccc31)CN(C1COC1)C2	x	i	x	0%[87.6 µM]	i	u
COc1cc2c(cc1OC1CCCC1)NC(=O)C21CCN(c2nc(C)cc(C)n2)CC1	-8%[70.6 µM]	89µM*	i	-12%[87.6 µM]	u	u
C[C@@](O)(COc1ccc(C#N)cc1)C(=O)Nc1ccc(C#N)c(C(F)(F)F)c1	x	x	x	6%	x	x
CC[C@H]1CN2CC[C@H]1C[C@@H]2CNC(=S)Nc1ccc(C)cc1Br	-18%[70.6 µM]	u	i	-23%[87.6 µM]	45µM*	-11%[87.6 µM]
CN(Cc1ccccc1)C[C@H]1CN2CC[C@H]1C[C@@H]2CNC(=O)Nc1ccccc1	5%[70.6 µM]	100µM*	i	-8%[87.6 µM]	100µM*	6%[87.6 µM]
CC[C@H]1CN2CC[C@H]1C[C@@H]2CNC(=O)Nc1ccc(Oc2ccccc2)cc1	-8%[70.6 µM]	25µM*	i	-26%[87.6 µM]	28µM*	u
O=C(Cc1ccc(F)cc1Cl)N1C[C@H]2CC[C@@H]1CN(Cc1cccnc1)C2	u	35µM*	i	-21%	-29%	-21%
CCc1cnc(N2CCC3(CC2)C(=O)Nc2cc(Oc4ccccc4)c(OC)cc23)nc1	-16%[70.6 µM]	45µM*	i	-13%[87.6 µM]	40µM*	u
Cn1nc(-c2ccc3ccccc3c2)cc1[C@H]1CN2CC[C@H]1C[C@@H]2CNS(=O)(=O)c1ccccc1	-24%	25µM*	u	-18%	u	u
CCOC(=O)[C@H]1CN(C(=O)Nc2ccc3c(c2)OCO3)[C@]2(C)C(=O)N(CC3CC3)c3ccccc3[C@H]12	x	35µM*	x	-3%[23.9 µM]	u	34%[25.6 µM]
O=S1(=O)NCC2(CCN(Cc3ccsc3)C2)Oc2ncccc21 (stereo unspecified)	x	4%	x	0%	i	-19%
CCC(CC)C(=O)NC[C@H]1C[C@@H]2CCN1C[C@@H]2c1cc(-c2ccc(OC)c(OC)c2)nn1C	1%	1%	i	5%	-1%	13%
O=[S+]1([O-])NCC2(CCN(CC3CCCCC3)C2)Oc2ncccc21 (stereo unspecified)	x	-8%	x	-8%	i	8%
COc1cc2c(cc1OCc1ccccc1)NC(=O)C21CCN(c2cnccn2)CC1	-27%[70.6 µM]	63µM*	i	-10%[87.6 µM]	79µM*	10%[87.6 µM]
COc1cc2c(cc1OC1CCCC1)NC(=O)C21CCN(c2ncc(C(C)C)cn2)CC1	-2%[70.6 µM]	u	i	-6%[87.6 µM]	u	u
COc1cc2c(cc1Oc1ccccc1)NC(=O)C21CCN(Cc2nccn2C)CC1	1%[70.6 µM]	100µM*	i	-7%[87.6 µM]	u	-13%[87.6 µM]
O=C(NC1CCCCC1)[C@H]1CN2CCC1C[C@@H]2Cn1cc(CSc2ccccc2)nn1 (stereo partly specified)	0%	-26%	i	-21%	u	u
CC(C)OC(=O)c1ccnc2cc(C(OCCN3CCCCC3)c3ccccc3Cl)sc12 (stereo unspecified)	x	x	x	30µM*	x	x
CC(=O)c1ccc(NC(=O)NC[C@H]2C[C@@H]3CCN2C[C@@H]3CN(C)Cc2ccccc2)cc1	1%[70.6 µM]	100µM*	i	-9%[87.6 µM]	89µM*	7%[87.6 µM]
Cc1ccc(C(=O)N2[C@H]3CC[C@@H]2c2cnc(C)nc2C3)c(C)c1	3%	-3%	i	5%	-13%	22%
C#CCN(C)C[C@H]1CN2CC[C@H]1C[C@@H]2CNC(=O)Nc1ccc(C(C)=O)cc1	-2%[70.6 µM]	-9%[172 µM]	i	-3%[87.6 µM]	-17%[174 µM]	58%[87.6 µM]
Cc1nc(-c2ccccc2Br)cc([C@H]2CN3CC[C@H]2C[C@@H]3CNC(=O)Nc2ccccc2)n1	0%	79µM*	u	-20%	u	8%
COc1ccc(NC(=O)NC[C@H]2C[C@@H]3CCN2C[C@@H]3CN2CCN(c3ccccc3OC)CC2)cc1	-18%	89µM*	i	-6%	u	-6%
CC(=O)c1cccc(NC(=O)NC[C@H]2C[C@@H]3CCN2C[C@@H]3c2cc(-c3cccs3)nc(C)n2)c1	-2%	22µM*	i	-7%	32µM*	-1%
Cn1nc(-c2ccc3ccccc3c2)cc1[C@H]1CN2CC[C@H]1C[C@@H]2CNC(=O)COc1ccccc1	3%	25µM*	i	-17%	28µM*	1%
SMILES	hNpr1 antagonist	HEK293 tox	FLuc inh	HEK293 viab	3T3 cytotox	SNCA expr inhib
C=C[C@H]1CN2CC[C@H]1C[C@@H]2CNCc1ccc(SC)cc1	-5%[70.6 µM]	89µM*	i	-11%[87.6 µM]	u	14%[87.6 µM]
O=C(O)COCC(=O)N1C[C@@H]2C[C@H](C1)c1ccc(-c3cc4ccccc4s3)c(=O)n1C2	3%	-8%	u	5%	-9%	50%
O=C(N1CCCC1)N1C2CCC1CN(Cc1cccnc1)C2	x	-27%	x	-2%	-22%	6%
Cc1nc(-c2cccs2)cc([C@H]2CN3CC[C@H]2C[C@@H]3CNC(=O)c2ccc(N(C)C)cc2)n1	1%	35µM*	i	-20%	22µM*	-21%
Cc1noc(C)c1S(=O)(=O)N1[C@H]2CC[C@@H]1c1cnc(-c3ccc(F)cc3)nc1C2	u	45µM*	i	3%	u	-26%
CC(C)CN1Cc2ccccc2-n2ccnc2C12CCN(C(=O)C(C)C)CC2	-3%	u	i	-20%	-22%	-11%
COc1cc2c(cc1OC1CCCC1)NC(=O)C21CCN(Cc2ccccc2)CC1	-14%[70.6 µM]	u	i	-26%[87.6 µM]	89µM*	-23%[87.6 µM]
Cc1cc(CN2CCC3(CC2)C(=O)Nc2ccccc23)no1	x	-5%[172 µM]	x	8%[87.6 µM]	-9%[138 µM]	12%[87.6 µM]
Cn1nc(-c2ccc3ccccc3c2)cc1[C@H]1CN2CC[C@H]1C[C@@H]2CNC(=O)N1CCOCC1	0%	u	i	-6%	u	2%
O=C(Cc1ccc(CO)cc1)N1CCN(Cc2cn[nH]n2)CC(O)C1 (stereo unspecified)	1%	i	i	8%	-13%	31%
O=C1Nc2ccccc2C12CCN(CC1CC1)CC2	x	-6%[230 µM]	x	4%[87.6 µM]	1%[174 µM]	10%[87.6 µM]
Cn1nccc1CN1CCCC2(CC(c3cccnc3)=NO2)C1 (stereo unspecified)	x	0%	x	2%	-13%	-2%
O=c1c(-c2cccs2)ccc2n1C[C@H]1C[C@@H]2CN(Cc2cc3ccccc3o2)C1	-20%[70.6 µM]	89µM*	i	2%[87.6 µM]	u	-3%[87.6 µM]
CN(Cc1ccccc1)C[C@H]1CN2CC[C@H]1C[C@@H]2CNC(=O)c1ccccc1	1%[70.6 µM]	u	i	2%[87.6 µM]	u	-2%[87.6 µM]
O=C(c1ccco1)N1[C@H]2CC[C@@H]1c1cnc(-c3ccc(F)cc3)nc1C2	u	45µM*	i	-7%	-26%	9%
COc1ccc(-c2cn(C[C@H]3CC4CCN3C[C@@H]4C(=O)NCCNC(C)=O)nn2)cc1 (stereo partly specified)	4%[70.6 µM]	-2%[172 µM]	i	6%[87.6 µM]	-23%[174 µM]	-6%[87.6 µM]
